Source: PubChem BioAssay (NMMLSC)
In the library only some 3.5% were active in any assay of this set; here they are far more common.
Anthrax LF inh2 = anthrax lethal factor protease inhibition | 0.12% of 360,000 active | inhibition, % at 10 µM | AID 588501 | multiplex microsphere protease cleavage assay, LF; note: plate controls were buffer without enzyme for full effect and enzyme alone for no effect
Target sequence (P15917 whole entry, looked up): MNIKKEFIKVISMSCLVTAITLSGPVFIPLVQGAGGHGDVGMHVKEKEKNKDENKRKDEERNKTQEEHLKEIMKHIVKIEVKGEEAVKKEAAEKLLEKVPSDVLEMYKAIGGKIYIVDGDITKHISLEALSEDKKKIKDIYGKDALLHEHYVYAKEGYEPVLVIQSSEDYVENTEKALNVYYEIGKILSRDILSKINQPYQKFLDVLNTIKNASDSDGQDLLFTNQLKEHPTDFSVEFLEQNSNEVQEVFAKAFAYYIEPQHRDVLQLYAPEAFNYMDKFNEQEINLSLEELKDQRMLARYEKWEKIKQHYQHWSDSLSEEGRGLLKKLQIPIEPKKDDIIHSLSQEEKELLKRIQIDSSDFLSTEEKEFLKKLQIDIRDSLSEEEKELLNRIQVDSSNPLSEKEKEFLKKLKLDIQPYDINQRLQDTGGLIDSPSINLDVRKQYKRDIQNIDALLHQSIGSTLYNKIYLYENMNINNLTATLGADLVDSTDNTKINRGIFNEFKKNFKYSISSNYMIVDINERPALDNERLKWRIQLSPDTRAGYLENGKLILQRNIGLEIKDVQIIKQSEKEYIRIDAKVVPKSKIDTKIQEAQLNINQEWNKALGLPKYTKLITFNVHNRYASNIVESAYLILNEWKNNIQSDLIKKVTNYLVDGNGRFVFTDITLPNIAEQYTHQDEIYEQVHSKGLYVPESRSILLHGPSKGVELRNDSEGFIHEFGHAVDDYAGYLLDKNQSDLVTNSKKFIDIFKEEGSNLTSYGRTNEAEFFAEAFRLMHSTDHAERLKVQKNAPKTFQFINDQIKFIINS
Bead autofluor = counter-screen for toxin protease inhibitors: compound fluorescence; fluorescence intensity (test concentration not listed); compound autofluorescence counterscreen, microsphere flow cytometry; hits give high values; 3.1% of 360,000 active; in the data active = fluorescence intensity above about 16000; inconclusive = no clear call, values can overlap the other calls
BoNT-A LC inh2 = BoNT A light chain protease inhibition; multiplex microsphere protease substrate cleavage, flow cytometry; inhibition, % at 10 µM; 0.17% of 360,000 active; AID 588499; note: plate controls were buffer without enzyme for full effect and enzyme alone for no effect
BoNT-F LC inh = blocks Botulinum neurotoxin F light chain protease | Multiplex microsphere protease cleavage assay, flow cytometry | inhibition, % at 10 µM | 0.22% of 360,000 active | AID 588497; in the data active = inhibition above about 35%, passing the limit was not always enough; inconclusive = no clear call, values can overlap the other calls; note: plate controls were buffer without enzyme for full effect and enzyme alone for no effect
The depositor's hits bear a star; u = inconclusive. Cut-off read from the data, not from the text of the source, unless noted: active = inhibition above about 30%; inconclusive = no clear call, values can overlap the other calls; inactive = below that.

SMILES	Anthrax LF inh2	Bead autofluor	BoNT-A LC inh2	BoNT-F LC inh
CCCc1cc(N2CCCC(C(=O)NCC)C2)n2ncnc2n1 (stereo not drawn)	0	20607*	0	1
Cc1n[nH]c(C)c1S(=O)(=O)N1CCC(C(=O)N2CCn3c2nc2ccccc23)CC1	-5	9581	-1	-3
CCOC(=O)N1CCN(C(=S)NC(C)(C)C)CC1	-1	22858*	-2	-4
CCOc1ccc(NC(=O)CSc2nc3ccccc3c(=O)n2CCCC(=O)N2CCCC2)cc1	9	8625	1	5
Cc1ccc(NC(=O)COC(=O)c2cc(=O)c3cc(F)ccc3o2)cc1	3	6374	-1	6
CCN1C(=O)C(CC(=O)Nc2ccc(OC)cc2)N(Cc2cccnc2)C1=S (stereo not drawn)	0	10462	1	3
O=C1C2(CCC13COC(c1ccc(O)cc1)OC3)COC(c1ccc(O)cc1)OC2 (stereo not drawn)	-5	22568*	1	-1
CCOC(=O)c1ccc(NC(=O)CSc2nc(=O)n(CCN3CCOCC3)c3c2CCC3)cc1	6	5170	9	25
CCCn1c(SCC(=O)Nc2nc3ccccc3s2)nc2c1c(=O)n(C)c(=O)n2C	0	3717	0	9
O=C(NCc1cccc(Cl)c1)c1ccco1	0	22733*	-1	-2
COc1ccc(OC)c(-c2csc3nnc(SCC(=O)Nc4ccc(NC(C)=O)cc4)n23)c1	-1	20934*	-1	-3
COc1ccc(S(=O)(=O)N2CCN(C(=O)CC(C)C)CC2)cc1	-4	2951	4	40*
CCOC(=O)N1CCN(C(=O)c2ccc(OC)c(OC)c2)CC1	-4	4292	1	-8
CCn1c(=O)n(CC)c2cc(S(=O)(=O)Nc3ccccc3C)c(C)cc21	-6	23798*	u	0
CCOC(=O)COc1ccc(S(=O)(=O)Nc2ccc(C)cc2)cc1	-1	20911*	u	-2
CC1=NC(Nc2nc(C)c3ccccc3n2)=NC(C)(C)C1	5	24864*	2	-8
CC(C)(C)c1ccccc1OCC(=O)Nc1ncn[nH]1	9	9364	-1	-9
O=c1[nH]c(NCCO)nc2c1C1(CCCCC1)Cc1ccccc1-2	-2	4790	-1	-16
CC(C)NC(=O)c1cc2cc(Br)ccc2oc1=O	-3	3327	1	1
CN(C)Cc1ccc(CNC(=O)COc2ccc3ccccc3c2)cc1	-5	4321	0	4
N#CC(c1ccncc1)(c1ncc(C(F)(F)F)cc1Cl)N1CCOCC1 (stereo not drawn)	-2	2810	0	-1
COCCOC(=O)C1=C(C)N=C2SCCC(=O)N2C1c1ccc(C(=O)OC)cc1 (stereo not drawn)	1	3273	0	-10
O=C1CCCN1CC(O)CS(=O)(=O)c1ccc(Cl)cc1 (stereo not drawn)	1	22765*	1	0
COc1ccc(-c2ccc(=O)[nH]n2)cc1	-3	20511*	-1	-2
CCOC(=O)c1cccnc1SCC(=O)NCc1ccccc1	-2	19817*	1	1
SMILES	Anthrax LF inh2	Bead autofluor	BoNT-A LC inh2	BoNT-F LC inh
CCOC(=O)C1=C(C)Nc2sc(C(=O)c3ccc(OC)cc3)c(N)c2C1c1ccc(C(=O)OC)cc1 (stereo not drawn)	21	9298	30*	12
O=C(COC(=O)Cc1cccs1)NCC(=O)Nc1ccc(F)cc1	4	3858	0	-3
N#C/C(=C\c1ccc(N2CCOCC2)o1)C(=O)Nc1ccc(O)cc1	-1	4565	-1	2
CC(=O)c1ccc(S(=O)(=O)N(CC(=O)NC2CC2)Cc2ccc(F)cc2)cc1	0	4713	-3	-8
O=c1c(-c2nnc(SCc3ccc(Cl)cc3)o2)cccn1Cc1ccccc1	0	22587*	1	1
CC1(C(=O)NC2CCCCC2)CCC(=O)N1Cc1cccs1 (stereo not drawn)	3	5138	0	-3
CCOC(=O)N1CCN(c2c(F)cc3[nH]c(=S)[nH]c3c2Br)CC1	-1	9342	1	5
CSc1nc(N)nc(SCC(=O)c2ccccc2)c1C#N	-1	3015	-1	-11
Cc1ccc(-c2nc3cc(NC(=O)C(C)C)ccc3o2)cc1C	0	24088*	0	-2
O=C(C1CCN(S(=O)(=O)c2ccc(F)cc2)CC1)N1CC=C(c2ccccc2)CC1	-13	17943*	4	4
O=C1c2oc3ccccc3c(=O)c2C(c2cccc(Br)c2)N1Cc1ccco1 (stereo not drawn)	-1	20275*	-1	0
